ChEMBL document CHEMBL1157539, “Thousands of chemical starting points for antimalarial lead identification” (Nature, 2010)

System: Plasmodium falciparum
Experiment: GSK_TCMDC: Inhibition of Plasmodium falciparum Dd2 in whole red blood cells, using parasite LDH activity as an index of growth. Test compounds present at 2uM
Assay type: functional

| Structure (SMILES) | Inhibition |
| --- | --- |
| CN(C)Cc1cccc(-c2cc3c(-c4cnn(C)c4)c(Cl)cnc3[nH]2)c1 | 21% |
| CN1CCN(Cc2c(O)ccc3c(=O)c(Oc4ccc(C(C)(C)C)cc4)c(C(F)(F)F)oc23)CC1 | 88% |
| CC1CCC(NC(=O)c2nn(-c3ccc(Cl)cc3)c(=O)c3ccccc23)CC1 (configuration not stated) | 67% |
| CCN(CC)CCN(Cc1ccc(-c2ccc(C(F)(F)F)cc2)cc1)C(=O)Cn1c(CCc2ccc(F)c(C#N)c2)nc(=O)c2ccccc21.O=C(O)C(O)C(O)C(=O)O | 55% |
| COc1ccc(CCNC(=O)c2cnc3c(c2)nc(-c2c[nH]c(-c4ccccc4)n2)n3CCc2c[nH]cn2)cc1 | 70% |
| CC(=NO)C1=C(O)C(c2ccccc2)N(c2ccccc2)C1=O (configuration not stated) | 23% |
| Cc1cc(O)c(CN(C)Cc2ccc3c(c2)OCO3)cc1C(C)C | 74% |
| C=CC(=O)Nc1ccc(Cl)cc1C(O)c1ccccc1 (configuration not stated) | 5% |
| Cc1ccccc1C1CCN(C2CCC(NC(=O)/C=C/c3cc(F)ccc3F)CC2)CC1 (configuration not stated) | 36% |
| c1ccc(Oc2ccc(Nc3ccnc(Nc4cccc(CNCCCN5CCOCC5)c4)n3)cc2)cc1 | 50% |
| N#Cc1ccc2[nH]cc(C(=O)CCCCCN(Cc3ccccc3)Cc3ccccc3)c2c1 | 97% |
| Cl.c1ccc2c(NCCCCCCCCNc3ccnc4ccccc34)ccnc2c1 | 35% |
| COc1cc(Cc2cnc(N)nc2N)ccc1OCc1ccc(-c2ccccc2C#N)cc1 | 3% |
| COc1cc(Nc2ccnc3cc(-c4nccs4)ccc23)ccc1OCCCc1nc2ccccc2[nH]1.Cl | 68% |
| Clc1ccc2nc(-c3cccnc3)[nH]c2c1 | 97% |

System: HepG2
Experiment: GSK_TCMDC: Percent inhibition of human HepG2 cell line. Test compounds present at 10uM.
Assay type: functional

| Structure (SMILES) | Inhibition |
| --- | --- |
| CN1CCN(CCCN(Cc2ccc(-c3ccc(CNCc4ccc5c(c4)OCO5)cc3)cc2)C(=O)CCC2CCCC2)CC1.O=C(O)C(F)(F)F | 55% |
| COc1ccc(CNC2Cc3ccccc3C2)cc1-c1ccc(S(=O)(=O)NCCc2ccccn2)s1.O=C(O)C(F)(F)F | 11% |
| Nc1cc(/C=C/c2ccc([N+](=O)[O-])o2)nc2ccccc12 | 100% |
| C=CCOC(=O)O[C@@H]1[C@@H](OC(=O)OCC=C)[C@@H](OC)O[C@H](COC(c2ccccc2)(c2ccccc2)c2ccccc2)[C@H]1OC(=O)OCC=C | 5% |
| Cc1ccc(C(=O)Nc2cc(S(=O)(=O)N3CCCC3)ccc2OCC(F)(F)F)cc1 | 0% |
| Fc1ccc(CNc2ncc(-c3ccsc3)c(-c3nccs3)n2)cc1 | 7% |
| COc1ccc(-c2cccc(NC(=O)c3ccc(Cl)cc3)c2)cc1CN1CCCN(C)CC1.O=C(O)C(F)(F)F | 29% |
| Cc1cc(N/N=C/c2cccc([N+](=O)[O-])c2)c2ccc(F)cc2n1 | 0% |
| CC(C)(C)C(C)(C)Cc1ccc(O)c(CN2CCN(c3ccccc3)CC2)c1 | 6% |
| CC(C)C(C)(C#N)NC(=O)CSc1nc2ccc([N+](=O)[O-])cc2s1 (configuration not stated) | 0% |
| O=C(NCc1ccc(C(F)(F)F)cc1)c1cccc(-c2nnc(-c3cccc(-c4cncnc4)c3)o2)c1 | 13% |
| CCCCCC(=O)N1CCOC(CCN2CCc3c(c4ccccc4n3C)C2)(c2ccc(Cl)c(Cl)c2)C1 (configuration not stated) | 24% |
| CC(C)(C)C(=O)Nc1c(-c2cc(=O)oc3cc4c(cc23)CCC4)oc2ccccc12 | 0% |
| CC(C)(C)NS(=O)(=O)c1cc(C(=O)N2CCC(CCN3CCC(O)(c4cccc(C(F)(F)F)c4)CC3)(c3cccc(F)c3)CC2)c(Cl)cc1F | 15% |
| CC[C@H](C)CNC(=O)c1cncc(-c2ccc(CNC3CCCC3)cc2)c1.O=C(O)C(F)(F)F | 0% |
| COc1ccccc1C1CCN(C2CCC(NC(=O)/C=C/c3ccc(C(F)(F)F)cc3F)CC2)CC1 (configuration not stated) | 63% |
| Cc1cc(C)cc(-n2c(C)cc(/C=C3\SC(=Nc4ccc(Cl)cc4)NC3=O)c2C)c1 | 12% |
| Cc1ccccc1C1CCN(C2CCC(NC(=O)c3ccc(-c4ccccc4)s3)CC2)CC1 (configuration not stated) | 26% |
| Cc1ccccc1C1CCN(C2CCC(NC(=O)/C=C/c3cc(C(F)(F)F)ccc3F)CC2)CC1 (configuration not stated) | 56% |
| Cc1c(CNCCCNc2nc3ccccc3[nH]2)sc(C(F)F)c1Br.Cl | 9% |
| CC(C)CCn1c(Sc2ccc(C#N)c([N+](=O)[O-])c2)nnc1-c1ccccc1Cl | 20% |
| O=C(Nc1ccc(Cl)cn1)c1sc2ccccc2c1O | 2% |
